Test results from PubChem BioAssay (Tox21).
Records with an inconclusive call do not appear. Active and inactive are the calls of the source. Unless noted, the call rests on the fitted dose curve.

Tests used:
[1] = Nuclear factor erythroid 2-related factor 2/antioxidant responsive element (Nrf2/ARE) small molecule agonists: qHTS cell viability counter screen in human keratinocytes (AID 1919968; active means well fitted curve in the direction sought with a large enough effect in the repeat runs; an effect the other way counts as inactive or inconclusive; further: nearly all actives have a fitted effect of over 55% in size; further: potency means the concentration at half of the fitted maximal effect)
In short: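 Measured as CellTiter-Fluor fluorescence, this readout tracks cytotoxicity in the same wells as the ARE-luciferase screen. HaCaT reporter cells (1,500/well) received compounds after a 5 h pre-incubation and were exposed for 23 h.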

[2] = Nuclear factor erythroid 2-related factor 2/antioxidant responsive element (Nrf2/ARE) small molecule agonists: luciferase reporter gene qHTS assay in human keratinocytes (AID 1919969); further: nearly all actives have a fitted effect of over 35% in size; further: potency means the concentration at half of the fitted maximal effect
[3] = biological target: Gonadotropin-releasing hormone receptor (Homo sapiens) (UniProt P30968); assay: Human gonadotropin-releasing hormone receptor (GnRHR) small molecule agonists, calcium flux assay in GnRHR-HEK293 cells (AID 1920063); further: nearly all actives have a fitted effect of over 35% in size; further: potency means the concentration at half of the fitted maximal effect
Gonadotropin-releasing hormone receptor (Homo sapiens), sequence (P30968 whole entry, looked up): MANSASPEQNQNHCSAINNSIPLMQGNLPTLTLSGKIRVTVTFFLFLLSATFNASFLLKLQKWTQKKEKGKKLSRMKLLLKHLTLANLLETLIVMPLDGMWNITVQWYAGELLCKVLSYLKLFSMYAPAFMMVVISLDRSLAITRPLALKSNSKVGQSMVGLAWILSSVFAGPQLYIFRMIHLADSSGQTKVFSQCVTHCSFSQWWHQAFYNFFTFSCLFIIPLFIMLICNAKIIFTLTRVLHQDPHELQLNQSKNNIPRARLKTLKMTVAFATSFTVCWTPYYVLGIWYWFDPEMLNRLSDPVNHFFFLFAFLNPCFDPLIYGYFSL
In short: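 Fluorescence kinetics (480 nm excitation, 540 nm emission; 3 min, 1 s steps) report calcium mobilisation in human GnRHR-HEK293 cells in agonist mode. Dye incubation: 1 h, 37 C.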

[4] = biological target: KiSS-1 receptor (Homo sapiens) (UniProt Q969F8); assay: Human kisspeptin (KISS1R) small molecule agonists, calcium flux assay in KISS1R-HEK293 cells (AID 1920064; active means well fitted curve in the direction sought with a large enough effect in the repeat runs; an effect the other way counts as inactive or inconclusive; further: potency means the concentration at half of the fitted maximal effect)
KiSS-1 receptor (Homo sapiens), sequence (Q969F8 whole entry, looked up): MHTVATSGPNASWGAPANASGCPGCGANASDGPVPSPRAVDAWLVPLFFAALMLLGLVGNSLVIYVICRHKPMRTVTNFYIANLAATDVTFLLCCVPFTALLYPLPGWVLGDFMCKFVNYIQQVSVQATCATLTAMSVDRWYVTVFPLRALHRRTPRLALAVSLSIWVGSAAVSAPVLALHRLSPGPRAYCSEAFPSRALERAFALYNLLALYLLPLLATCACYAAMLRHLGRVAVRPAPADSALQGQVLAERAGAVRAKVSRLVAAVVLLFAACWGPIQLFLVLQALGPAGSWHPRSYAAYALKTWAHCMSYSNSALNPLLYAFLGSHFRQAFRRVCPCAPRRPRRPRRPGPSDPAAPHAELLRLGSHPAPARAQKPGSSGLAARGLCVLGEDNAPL
In short: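 Measures KISS1R agonism through calcium-sensitive dye fluorescence in stably transfected HEK293 cells, read for 3 min after pin-tool compound delivery; 15-point titrations in triplicate.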

[5] = G protein-coupled receptor (GPCR) small molecule agonists, calcium flux assay: HEK293 wild type cell line counter screen (AID 1920065); further: potency means the concentration at half of the fitted maximal effect
In short: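 Readout: fluorescence at 480 nm excitation/540 nm emission, sampled at 1 s intervals for 3 min. Cells had been cultured 18 h, then dye-loaded 1 h at 37 C before compound or ATP addition.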

[6] = p53 small molecule agonists, cell-based qHTS assay with human liver microsomes (AID 1963577);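 further: p53 response element beta-lactamase reporter cells with liver microsomes plus NADPH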
In short: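 With metabolic activation: human liver microsomes (0.5 mg/mL final) plus NADPH (0.5 mg/mL final) added alongside compounds to p53RE-bla cells; 16 h 37 C exposure; beta-lactamase read by LiveBLAzer fluorescence.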

[7] = p53 small molecule agonists, cell-based qHTS assay with rat liver microsomes (AID 1963578)
In short: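 Metabolic activation by rat liver microsomes and NADPH, each 0.5 mg/mL final, added right after compounds to p53RE-bla reporter cells (4,000/well, plated 5 h earlier). 16 h at 37 C, then LiveBLAzer substrate for 2 h at room temperature in the dark; fluorescence read-out.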

[8] = p53 small molecule agonists, cell-based qHTS assay with human liver microsomes: qHTS cell viability counter screen (AID 1963579); further: nearly all actives have a fitted effect of over 45% in size; further: potency means the concentration at half of the fitted maximal effect
In short: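 Metabolic activation used human liver microsomes and NADPH, both 0.5 mg/mL final, over 16 hours at 37 C on p53RE-bla cells (4,000/well). Cytotoxicity measured by CellTiter-Glo luminescence, 30 min at room temperature.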

[9] = p53 small molecule agonists, cell-based qHTS assay with rat liver microsomes: qHTS cell viability counter screen (AID 1963580); further: nearly all actives have a fitted effect of over 45% in size; further: potency means the concentration at half of the fitted maximal effect
In short: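 Viability is assessed in parallel with the p53 reporter read: HCT-116 p53RE-bla cells receive compounds plus rat microsomes and NADPH (0.5 mg/mL final apiece), incubate 16 h at 37 C, and then CellTiter-Glo luminescence is recorded.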

[10] = p53 small molecule agonists, cell-based qHTS assay: qHTS cell viability counter screen (AID 1963581); further: nearly all actives have a fitted effect of over 45% in size; further: potency means the concentration at half of the fitted maximal effect
In short: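 In the same plates used for the p53 bla reporter, HCT-116 cells given compounds for 16 h at 37 C received CellTiter-Glo; luminescence was recorded 30 min later at room temperature.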

[11] = biological target: 5-hydroxytryptamine receptor 2A (Homo sapiens) (UniProt P28223); assay: 5-hydroxytryptamine receptor 2A (HTR2A) small molecule agonists, cell-based qHTS assay (AID 1963587); further: nearly all actives have a fitted effect of over 30% in size; further: potency means the concentration at half of the fitted maximal effect
5-hydroxytryptamine receptor 2A (Homo sapiens), sequence (P28223 whole entry, looked up): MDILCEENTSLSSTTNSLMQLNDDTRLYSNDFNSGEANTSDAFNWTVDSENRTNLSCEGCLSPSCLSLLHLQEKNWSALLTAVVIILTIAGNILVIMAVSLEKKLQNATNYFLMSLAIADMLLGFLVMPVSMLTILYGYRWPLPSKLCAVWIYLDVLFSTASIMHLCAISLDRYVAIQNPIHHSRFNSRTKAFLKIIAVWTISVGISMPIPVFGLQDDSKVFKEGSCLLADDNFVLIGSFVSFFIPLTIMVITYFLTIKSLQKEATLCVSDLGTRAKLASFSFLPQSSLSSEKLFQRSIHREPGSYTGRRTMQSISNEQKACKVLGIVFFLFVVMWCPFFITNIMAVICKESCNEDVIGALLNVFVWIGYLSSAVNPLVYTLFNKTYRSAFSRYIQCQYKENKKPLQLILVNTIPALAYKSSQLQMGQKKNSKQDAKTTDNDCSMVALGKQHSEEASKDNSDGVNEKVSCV
In short: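 CHO cells stably expressing human HTR2A, plated 18 h, loaded with calcium dye 1 h at 37 C. Agonist mode: compounds added and intracellular calcium fluorescence recorded kinetically for 2 min at 1 sec intervals.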

[12] = biological target: Muscarinic acetylcholine receptor M1 (Homo sapiens) (UniProt P11229); assay: Cholinergic receptor muscarinic 1 (CHRM1) small molecule agonists, cell-based qHTS assay (AID 1963589); further: nearly all actives have a fitted effect of over 35% in size; further: potency means the concentration at half of the fitted maximal effect
Muscarinic acetylcholine receptor M1 (Homo sapiens), sequence (P11229 whole entry, looked up): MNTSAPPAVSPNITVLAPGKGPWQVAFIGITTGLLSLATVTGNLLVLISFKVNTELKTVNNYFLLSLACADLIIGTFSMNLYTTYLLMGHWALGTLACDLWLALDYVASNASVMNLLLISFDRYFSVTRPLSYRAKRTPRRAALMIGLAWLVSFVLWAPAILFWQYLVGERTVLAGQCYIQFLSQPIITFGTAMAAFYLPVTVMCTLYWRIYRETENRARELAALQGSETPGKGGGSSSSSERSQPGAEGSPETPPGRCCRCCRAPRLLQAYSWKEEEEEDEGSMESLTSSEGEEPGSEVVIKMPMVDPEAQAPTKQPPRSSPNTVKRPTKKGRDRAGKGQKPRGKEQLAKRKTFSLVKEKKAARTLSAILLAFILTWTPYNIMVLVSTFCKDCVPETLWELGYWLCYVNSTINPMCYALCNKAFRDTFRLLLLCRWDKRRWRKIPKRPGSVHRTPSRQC
In short: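 Each compound was tested at 15 concentrations across three independent runs on dye-loaded CHO cells stably expressing human CHRM1, reading intracellular calcium fluorescence kinetically at 1 sec intervals.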

[13] = biological target: Beta-2 adrenergic receptor (Homo sapiens) (UniProt P07550); assay: Adrenergic beta2 receptor (ADRB2) small molecule antagonists, cell-based qHTS assay (AID 1963592); further: nearly all actives have a fitted effect of over 50% in size; further: potency means the concentration at half of the fitted maximal effect; on activity change, negative = inhibition: series mostly up to about 92 µM
Beta-2 adrenergic receptor (Homo sapiens), sequence (P07550 whole entry, looked up): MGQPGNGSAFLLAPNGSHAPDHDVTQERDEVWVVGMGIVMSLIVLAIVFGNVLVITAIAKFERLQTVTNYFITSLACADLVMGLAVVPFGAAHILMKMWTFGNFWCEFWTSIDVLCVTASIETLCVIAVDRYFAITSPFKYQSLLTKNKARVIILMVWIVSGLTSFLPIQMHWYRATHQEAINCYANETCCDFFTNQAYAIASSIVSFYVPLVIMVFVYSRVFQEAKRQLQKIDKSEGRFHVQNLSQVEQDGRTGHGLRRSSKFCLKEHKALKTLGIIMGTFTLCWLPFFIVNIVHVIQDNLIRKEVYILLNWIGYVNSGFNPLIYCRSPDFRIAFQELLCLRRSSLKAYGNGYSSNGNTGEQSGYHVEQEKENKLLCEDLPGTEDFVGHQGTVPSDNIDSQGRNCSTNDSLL
In short: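 Cells (CHO, stable ADRB2 overexpression) incubated 18-20hr at 37C; compounds added from DMSO; agonist mix (1nM isoproterenol, 100uM IBMX, 25uM Ro-20-1724) added; 0.5hr RT; d2-cAMP and anti-cAMP-cryptate added; 1hr RT; 665/615 nm read.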

[14] = biological target: D(2) dopamine receptor (Homo sapiens) (UniProt P14416); assay: Dopamine D2 receptor (DRD2) small molecule antagonists, cell-based qHTS assay (AID 1963595; active means well fitted inhibition curve with a large enough effect in the signal ratio in the repeat runs, with a control signal flat; the % refers to the signal ratio; further: potency means the concentration at half of the fitted maximal effect)
D(2) dopamine receptor (Homo sapiens), sequence (P14416 whole entry, looked up): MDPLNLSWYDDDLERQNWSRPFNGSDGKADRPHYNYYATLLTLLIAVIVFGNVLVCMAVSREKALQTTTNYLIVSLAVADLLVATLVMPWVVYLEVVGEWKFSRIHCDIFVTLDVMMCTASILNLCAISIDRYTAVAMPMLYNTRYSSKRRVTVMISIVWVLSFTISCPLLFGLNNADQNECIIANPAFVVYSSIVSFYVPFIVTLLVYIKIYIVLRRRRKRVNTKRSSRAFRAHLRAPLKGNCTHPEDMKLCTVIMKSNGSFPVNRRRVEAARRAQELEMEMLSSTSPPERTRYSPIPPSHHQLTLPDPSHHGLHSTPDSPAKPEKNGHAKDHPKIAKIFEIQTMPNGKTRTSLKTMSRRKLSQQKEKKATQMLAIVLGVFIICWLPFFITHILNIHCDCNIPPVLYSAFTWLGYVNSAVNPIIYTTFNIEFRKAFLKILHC
In short: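 HEK293 cells stably expressing DRD2, preincubated with 0.1 mM Ro20-1724 and compounds 10 min, were stimulated with 200 nM NKH477 plus 12 nM quinpirole for 30 min at room temperature; cAMP measured by HTRF (665/620 nm).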

[15] = p53 small molecule agonists, cell-based qHTS assay (AID 1963582; active means well fitted activation curve with a large enough effect in the signal ratio in the repeat runs, not every such curve was filed as active; the % refers to the signal ratio)
In short: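 Compounds are pin-transferred in DMSO onto p53RE-bla cells and incubated 16 h at 37 C. The B/G FRET beta-lactamase substrate is then applied for 2 h at RT and fluorescence recorded.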

[16] = biological target: 5-hydroxytryptamine receptor 2A (Homo sapiens) (UniProt P28223); assay: 5-hydroxytryptamine receptor 2A (HTR2A) small molecule antagonists, cell-based qHTS assay (AID 1963586); further: nearly all actives have a fitted effect of over 45% in size
In short: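 Antagonist-mode intracellular calcium assay: DOI (4 nM) added after 5 min compound pre-incubation at room temperature to dye-loaded HTR2A-CHO cells. Fluorescence followed for 3 min, sampled every second.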

[17] = biological target: Muscarinic acetylcholine receptor M1 (Homo sapiens) (UniProt P11229); assay: Cholinergic receptor muscarinic 1 (CHRM1) small molecule antagonists, cell-based qHTS assay (AID 1963588); further: nearly all actives have a fitted effect of over 40% in size
In short: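 CHRM1-CHO calcium-flux assay, antagonist mode. Cells were seeded 18 h, dye-loaded 1 h at 37 C and given compound for 5 min at RT, then acetylcholine was added at 50nM. FDSS fluorescence was read 3 min; 15 concentrations, three runs.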

[18] = cAMP Responsive Elements (CRE) small molecule agonists, cell-based qHTS assay (AID 1963590)
In short: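 Cell line: CRE-bla HEK 293T; medium DMEM/10% dialyzed FBS/0.1 mM NEAA/1 mM pyruvate/25 mM HEPES; 3 h compound exposure; beta-lactamase FRET readout after 2 h substrate loading at RT.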

[19] = cAMP Responsive Elements (CRE) small molecule antagonists, cell-based qHTS assay (AID 1963591; active means well fitted inhibition curve with a large enough effect in the signal ratio in the repeat runs, not every such curve was filed as active; the % refers to the signal ratio)
In short: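 Inhibition of NKH477-driven (0.25 uM final) CRE-beta-lactamase signal in HEK293T cells, 3 h compound exposure at 37 °C, detected by FRET substrate fluorescence.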

[20] = biological target: D(2) dopamine receptor (Homo sapiens) (UniProt P14416); assay: Dopamine D2 receptor (DRD2) small molecule agonists, cell-based qHTS assay (AID 1963594); further: nearly all actives have a fitted effect of over 35% in size
In short: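 HEK293 cells stably expressing human DRD2, pre-treated with PDE inhibitor Ro20-1724 (0.1 mM final) and compound 10 min at room temperature, then stimulated with NKH477 (200nM […]) for 30 min. cAMP read by HTRF (665/620 nm).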
On the % scale 0 is the no-effect control and ±100 the full control effect.

C=C(C)C(=O)[O][Sn]([CH2]CCC)([CH2]CCC)[CH2]CCC
active: Potency [1] 0.306 µM | Potency [2] 0.433 µM | Potency [3] 15.5 µM | Potency [4] 11 µM | Potency [5] 34.7 µM | Potency [8] 14.5 µM | Potency [9] 3.24 µM | Potency [10] 3.63 µM | Potency [11] 9.77 µM | Potency [12] 9.77 µM | Potency [13] 1.09 µM | Potency [14] 2.43 µM
inactive: Potency [6] | Potency [7]

CC(=O)OCC1=C(C(=O)O)N2C(=O)[C@@H](N)[C@H]2SC1
inactive: activity change, negative = cytotoxicity [1] 3.02% [at 19 µM] | activity, positive = activation [2] -4.57% [at 19 µM] | activity change [3] -1.33% [at 11.8 µM, hits give high values] | activation [4] -0.221% [at 15.8 µM] | activation [5] 1.18% [at 11.8 µM] | activation [6] 8.26% [at 13.5 µM] | activation [7] 0.252% [at 13.6 µM] | activity change, negative = cytotoxicity [8] -9.53% [at 13.5 µM] | activity change, negative = cytotoxicity [9] 0.524% [at 13.5 µM] | activation [15] 1.4% [at 13.5 µM] | activity, negative = inhibition [16] 10.6% [at 12.7 µM] | activation [11] 1.54% [at 15.9 µM] | activity, negative = inhibition [17] 7.63% [at 12.6 µM] | activation [12] 0.141% [at 15.8 µM] | activation [18] -2.32% [at 19 µM] | activity change, negative = inhibition [19] -7.18% [at 18.9 µM] | activity change, negative = inhibition [13] -0.292% [at 19 µM] | activation [20] 5.76% [at 19 µM] | activity change, negative = inhibition [14] 7.52% [at 18.9 µM]

Cc1c([N+](=O)[O-])c(C)c([N+](=O)[O-])c(C(C)(C)C)c1[N+](=O)[O-]
inactive: Potency [1] | Potency [2] | Potency [3] | Potency [4] | Potency [5] | Potency [6] | Potency [7] | Potency [8] | Potency [9] | Potency [10] | Potency [16] | Potency [11] | Potency [17] | Potency [12] | Potency [13] | Potency [20] | Potency [14]

Oc1cccc(Cl)c1
inactive: Potency [1] | Potency [2] | Potency [3] | Potency [4] | Potency [5] | Potency [6] | Potency [7] | Potency [8] | Potency [9] | Potency [10] | Potency [16] | Potency [11] | Potency [12] | Potency [18] | Potency [19] | Potency [13] | Potency [20]

C=CC(=O)OCCCCOC(=O)C=C
inactive: Potency [3] | Potency [4] | Potency [5] | Potency [6] | Potency [7] | Potency [8] | Potency [9] | Potency [10] | Potency [16] | Potency [11] | Potency [17] | Potency [12] | Potency [13] | Potency [20] | Potency [14]
active: Potency [1] 61.1 µM | Potency [2] 24.3 µM

NC(=O)c1ccc(N)nc1
active: Potency [10] 5.76 µM
inactive: Potency [1] | Potency [2] | Potency [3] | Potency [4] | Potency [5] | Potency [6] | Potency [7] | Potency [8] | Potency [9] | Potency [16] | Potency [11] | Potency [17] | Potency [12] | Potency [18] | Potency [19] | Potency [13] | Potency [20] | Potency [14]

O=C1NCN(c2ccccc2)C12CCN(CC1COc3ccccc3O1)CC2 (centres undefined)
active: Potency [11] 0.0425 µM | Potency [14] 0.0376 µM
inactive: Potency [1] | Potency [2] | Potency [3] | Potency [4] | Potency [5] | Potency [6] | Potency [7] | Potency [8] | Potency [9] | Potency [10] | Potency [17] | Potency [12] | Potency [20]

CO/N=C(\C(=O)OC)c1ccccc1CO/N=C(\C)c1cccc(C(F)(F)F)c1
inactive: Potency [1] | Potency [2] | Potency [3] | Potency [4] | Potency [5] | Potency [6] | Potency [7] | Potency [8] | Potency [9] | Potency [10] | Potency [16] | Potency [11] | Potency [12] | Potency [19] | Potency [13] | Potency [14]
